# Screens: PubChem BioAssay, National Center for Advancing Translational Sciences (NCATS)
# Shown are actives, neighbours in structure and some others; about 17% of the full set was active somewhere.
# ATXN2 expr inh = reduces ATXN2 reporter expression in HEK-293 cells; HEK-293 ATXN2-luciferase reporter, luminescence, 24 h; Potency, µM (doses to about 57 µM), for inactives: at the top dose activity change, negative = inhibition, usual class: inhibitors; actives 0.72% (n = 360,000); AID 1745845; also: % is scaled to controls: 0 for no effect and ±100 for the full control effect; nearly all actives have a fitted effect of over 55% in size
#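 qHTS (up to 57 uM final) was run with 24 h compound exposure of reporter cells at 37 °C. Each well was multiplexed: SteadyGlo luminescence measured ATXN2-luciferase expression after a fluorogenic Gly-Phe-AFC viability readout (25 uM final).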
# S2 tox = viability counter-screen for ATXN expression inhibitors | Potency, µM (doses to about 56.7 µM), actives largely listed as cytotoxic | S2 cells (HEK-293 line with an ATXN2-luciferase reporter) viability, CellTiter-Fluor protease fluorescence, 24 h | actives 0.49% (n = 400,000); also: nearly all actives have a fitted effect of over 40% in size
# DT40 TDP1 no CPT = qHTS for Inhibitors of human tyrosyl-DNA phosphodiesterase 1 (TDP1): qHTS in cells in absence of CPT. DT40 Tdp1-/- hTDP1 cells, no CPT, ATP luminescence, 48 h. Potency, µM (series often up to 46.2 µM), for the others: top-dose activity change, negative = growth inhibition, usual class: inhibitors. actives 15% (n = 420,000). AID 686978, 2013; also: % is scaled to controls: 0 for no effect and ±100 for the full control effect; nearly all actives have a fitted effect of over 55% in size
#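 Chicken DT40 Tdp1-/- cells stably complemented with human TDP1 were seeded at 400 cells/well with DMSO in place of 20 nM camptothecin. After compound pinning, cells grew at least 48 hr at 37 °C; viability read by CellTiter-Glo luminescence.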
# DT40 TDP1 CPT = growth inhibition of DT40 Tdp1-/-;hTDP1 cells with camptothecin (screen for TDP1 inhibitors); chicken DT40 Tdp1-/-;hTDP1 cells + 20 nM CPT, ATP luminescence, 48 h; Potency, µM (top dose mostly 46.2 µM), inactives show top-dose activity change, negative = growth inhibition, hits mostly inhibitors; AID 686979; actives 12% (n = 420,000); also: % is scaled to controls: 0 for no effect and ±100 for the full control effect; nearly all actives have a fitted effect of over 55% in size
#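 Chicken DT40 Tdp1-/- cells stably complemented with human TDP1 were seeded at 400 cells/well in medium containing 20 nM camptothecin, exposed to pin-transferred compounds, and grown at 37 °C for at least 48 hr. Viability was read as ATP luminescence.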
# TGFb SMAD3 inh = TGF-b pathway inhibition; actives 1.2% (n = 410,000); AID 588855; HepG2 CAGA-GFP TGF-b/SMAD3 reporter, GFP fluorescence, 18 h; TGF-beta stimulated, 500 pg/mL final; Potency, µM (highest dose often 46.1 µM), for the others: top-dose activity, negative = inhibition, hits mostly inhibitors; also: % is scaled to controls: 0 for no effect and ±100 for the full control effect; nearly all actives have a fitted effect of over 65% in size
#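 Using HEPG2 CAGA-GFP reporter cells at 1000 cells/well, we pinned test compounds, stimulated with recombinant TGF-beta (500 pg/mL final) and measured total well GFP after 18 h.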
# HepG2 viability = HepG2 cytotoxicity, counter-screen for TGF-b inhibitors; HepG2 CAGA-GFP viability, ATP luminescence, 18 h; Potency, µM (titrated, usually from 46.1 µM), without a hit: top-dose activity change, negative = cytotoxicity, actives largely listed as cytotoxic; actives 0.76% (n = 410,000); AID 588856
#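 HepG2 CAGA-GFP cells (1000/well, DMEM with 1% FBS) received compound, then TGF-beta at 500 pg/mL final, and were incubated 18 hours at 37 degrees C. Viability was read by CellTiter-Glo luminescence. Media-only wells were set as complete cell-killing and DMSO as no toxicity.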
# Numbers without * were called inactive; i = inactive; ? = inconclusive; . = no result shown; ! = a repeat was not active. Calls follow the shape of the dose curve; as a rule, active = well fitted curve in the direction sought with a large enough effect; inconclusive = small, poorly fitted or top-dose-only effect, or another doubt; inactive = no such curve, though single readings can be large; an effect the other way counts as inactive or inconclusive. Potency is read from the fitted curve at half-maximal effect.
SMILES,ATXN2 expr inh,S2 tox,DT40 TDP1 no CPT,DT40 TDP1 CPT,TGFb SMAD3 inh,HepG2 viability
COc1ccc(C2NC(=O)C(C)S2)cc1 (stereo not given),3%,i,-3%,3%,-14%,1%
Cc1ccc(CNC(=O)CN(c2cc(C)cc(C)c2)S(=O)(=O)c2c(C)noc2C)cc1,4%,i,?,-28%,-6%,-4%
Cn1nnc(NCc2cc(Br)ccc2OCc2ccccc2F)n1,0%,i,-10%,-29%,-3%,-10%
COc1ccc(N2CCN(CCCNC(=O)c3cc(Nc4ccccc4OC)nc4ccccc34)CC2)cc1,?,?,?,23µM*,?,-71%
CN(c1ccccc1)c1ccc(/C=N/NC(=O)CC#N)cc1,13µM*,i,?,?,-9%,-7%
CCCCNC(=O)CC(=O)Nc1ccccc1C(=O)O,6%,i,-2%,34%,-2%,11%
Cc1c(Cl)cccc1NC(=O)COC(=O)CN1C(=O)NC(C)(C)C1=O,7%,i,22%,-5%,3%,-2%
CCOC(=O)c1c(NC(=O)c2ccn(CC)n2)sc2c1CCC2,5%,i,?,-29%,3%,0%
CCc1nc(CN2CCN(c3cc(C(F)(F)F)ccn3)CC2)c(C)[nH]1,-39%,i,16µM*,23µM*,-14%,-25%
Cc1cc(-c2nnc3n2CCCCC3)c(C)n1-c1ccccc1,-14%,i,16µM*,?,8%,12%
CCCc1cc(=O)oc2cc(C)cc(OCC(=O)NCc3ccccn3)c12,-22%,i,-18%,18µM*,0%,-15%
CSCC[C@H](NC(=O)OC(C)(C)C)C(=O)NCC1CCC(C(=O)O)CC1 (stereo not given in full),-12%,i,28%,5%,4%,0%
Cc1ccc(C(=O)NCC(=O)OCc2cc(=O)n3c(C)csc3n2)cc1,10%,i,0%,-4%,?,-1%
CC(C)CN1CCC2(CC1)CCN(S(=O)(=O)c1ccccc1)CC2,.,.,23µM*,?,.,.
CCOC(=O)CSc1nnc2n(C3CCCCC3)c(=O)c3c4c(sc3n12)CCCC4,-8%,i,?,?,0%,4%
COc1ccc(NC(=O)CSc2nnc3n2CCCCC3)cc1,-11%,.,-3%,0%,5%,-7%
COc1ccc(-c2cc(C(=O)Nc3cc(C(F)(F)F)ccc3Cl)no2)cc1,-2%,i,0%,5%,2%,-40%
CCCCN(CCCC)S(=O)(=O)c1ccc2oc(C(=O)NCc3ccc(C)cc3)c(C)c2c1,2%,i,13µM*,8.2µM*,-2%,-31%
Cn1cnc(S(=O)(=O)Nc2ccc(Cl)c(C(F)(F)F)c2)c1,17%,i,11%,0%,-6%,3%
COc1ccc(Nc2cc(C(=O)NCCCN3CCN(c4ccccc4F)CC3)c3ccccc3n2)c(OC)c1,.,.,16µM*,?,11µM*,-44%
CCN1CCN(Cc2ccc(NC(=O)c3ccc(C)c(NC(=O)C(=O)c4c[nH]c5ccccc45)c3)cc2C(F)(F)F)CC1,14µM*!,14µM*,2.6µM*,2.6µM*,18µM*,16µM*!
Cc1cc(C)c(C(=O)/C=C/c2cccc3ccccc23)c(=O)[nH]1,?,?,9.2µM*,16µM*,?,-42%
COc1ccc(/C=C/c2nccc3c2[nH]c2ccccc23)cc1,.,.,11µM*,?,-11%,-39%
COCC(=O)N1CCC(Oc2ccc(C(=O)N3CCCCCCC3)cc2)CC1,7%,i,13µM*,?,17%,30%
CC(C)CCNC(=O)c1nn(C)c2c1CSc1ccccc1-2,.,.,18µM*,?,-14%,-26%
SMILES,ATXN2 expr inh,S2 tox,DT40 TDP1 no CPT,DT40 TDP1 CPT,TGFb SMAD3 inh,HepG2 viability
O=C(NCc1cccnc1)c1ccc(COc2ccccc2Cl)cc1,.,?,13µM*,?,-5%,-10%
COc1ccc(CNC(=O)C2CC(C)=CCC2C(=O)O)cc1 (stereo not given),4%,i,-16%,?,2%,8%
Cc1ccc(C)c(NC(=O)CSc2nc3ccccc3nc2N2CCOCC2)c1,-27%,i,-25%,-15%,-3%,-5%
CC(=O)c1c(C)n(-c2ccc(C)cc2)c2ccc(OC(=O)COc3ccccc3)cc12,16%,i,7.3µM*,6.5µM*,1%,-1%
C[C@@H]1CN([C@@H](C)CO)C(=O)c2cc(NC(=O)CCC(F)(F)F)ccc2O[C@H]1CN(C)Cc1ccc(Cl)c(Cl)c1,?,?,?,21µM*,13µM*,-85%
CCc1noc(C)c1C(=O)Nc1cc(Cl)ccc1N1CCOCC1,-5%,i,-27%,-8%,-1%,13%
COc1ccc(-c2nn(C)c3sc(C(=O)NCc4ccco4)cc23)cc1OC,-4%,i,21µM*,?,0%,14%
Oc1ccc(NCc2ccccc2OCc2ccc(Cl)cc2)cc1,.,.,21µM*,29µM*,5.6µM*,13µM*
O=C(CSc1nccn1-c1ccccc1)N1CCc2ccccc21,38%,i,-21%,-22%,1%,-4%
COc1cc(SC)ccc1C(=O)N1CCN(Cc2ccc3c(c2)OCO3)CC1,.,?,?,-10%,?,-52%
CCCN(CCC)CCCNC(=O)c1cn(CC)c2ccc(S(=O)(=O)N(C)C3CCCCC3)cc2c1=O,-15%,?,?,?,6%,-3%
Cc1cc2nc(/C(C#N)=C/c3ccncc3)[nH]c2cc1C,3%,i,16µM*,18µM*,-27%,-22%
CC1CCC2(CC1)NC(=O)N(CC(=O)Nc1ccc3c(c1)CCC3)C2=O (stereo not given),-36%,i,?,?,?,-10%
CCCCN(C=O)c1c(CC)nc2ccc(C(=O)NCc3cccs3)cn12,-1%,i,?,-30%,1%,-23%
